The results in this text go back to PubChem BioAssay.

Assay [1] is described as follows: stimulators of insulin release from INS-1E, primary screen, cell-based, 5 mM glucose, NPC library (AID 1117329;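 active = compound raises insulin release from rat beta cells at 5 mM glucose, no numeric limit stated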). The note with it: rat INS-1E insulin secretion, at 10 µM, stronger effect = higher value.
Assay [2] in a line: growth inhibition of GSK3B-pretreated HCT116 cells – cell-based, CellTiter-Glo, 0.2 to 20 µM (AID 1117336;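 active = compounds lowering colon cancer cell viability after pretreatment blocking the GSK3B kinase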). The note with it: HCT116 viability after GSK3B inhibitor, at 20 µM, stronger effect = higher value. Background: Cellular ATP, detected with luciferase, serves as a proxy for viable cell number.
Assay [3] can be described thus: inhibition of endothelial tube formation, primary screen, imaging, VEGF stimulated, CD31 staining, tube area, NPC library (AID 1117340;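 active = compound that reduces growth-factor-driven endothelial tube area in a mixed cell culture, no cutoff stated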). As to conditions: VEGF-stimulated ADSC/ECFC co-culture, at 10 µM, stronger effect = higher value.
A short description of assay [4]: glucagon-like peptide 1 release enhancers, primary assay, NCI-H716 cell line, NPC library (AID 1117341;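 active = compound raises GLP1 secretion from the human gut endocrine cells, with no numeric limit stated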). As to conditions: NCI-H716 cells, at 10 µM, stronger effect = higher value.
Assay [5] in a line: HCT116 colon cancer cell growth inhibition, primary screen, CellTiter-Glo luminescence, NPC library (AID 1117342;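 active = compounds that lower survival of HCT116 colon cancer cells in the luminescence readout, no numeric limit stated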). As to conditions: at 20 µM (top of the series).
Assay [6] in a line: CellTiter-Glo luminescent readout of SW480 viability loss, NPC library primary (AID 1117343). The note with it: CellTiter-Glo luminescence; at 20 µM (top of the series).
Assay [7] can be described thus: decreased DLD-1 cellular survival, CellTiter-Glo luminescent readout, NPC compound collection, primary HTS (AID 1117346;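 active = compounds that lower survival of DLD-1 colon cancer cells in the luminescence readout, no cutoff given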). The note with it: DLD-1 viability, CellTiter-Glo luminescence; at 20 µM (top of the series).
For assay [8], the target named is 6-phosphogluconate dehydrogenase, decarboxylating (Homo sapiens) (UniProt P52209). As to the kind of experiment: 6PGD enzyme inhibitors, primary screen, biochemical, human, recombinant enzyme, NADPH absorbance (AID 1159550;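 active = at least 20% inhibition of 6-phosphogluconate dehydrogenase activity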). The note with it: recombinant 6PGD, NADPH absorbance 341 nm; at 10 µM; stronger effect = higher value.
Sequence of 6-phosphogluconate dehydrogenase, decarboxylating (Homo sapiens) (P52209 whole entry, looked up): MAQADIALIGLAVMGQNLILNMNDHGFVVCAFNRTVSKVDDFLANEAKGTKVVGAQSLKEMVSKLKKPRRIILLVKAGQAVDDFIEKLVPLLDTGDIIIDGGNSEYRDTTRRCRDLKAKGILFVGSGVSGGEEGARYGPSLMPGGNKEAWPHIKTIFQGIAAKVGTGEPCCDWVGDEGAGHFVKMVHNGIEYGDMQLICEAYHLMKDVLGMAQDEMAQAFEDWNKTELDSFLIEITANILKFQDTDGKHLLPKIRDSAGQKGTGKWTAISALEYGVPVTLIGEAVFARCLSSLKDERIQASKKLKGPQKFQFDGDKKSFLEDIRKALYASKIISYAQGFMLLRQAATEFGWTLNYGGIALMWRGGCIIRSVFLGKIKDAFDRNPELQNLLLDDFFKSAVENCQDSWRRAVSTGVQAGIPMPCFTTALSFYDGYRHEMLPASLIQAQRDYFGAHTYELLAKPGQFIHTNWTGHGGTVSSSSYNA
Assay [9] is described as follows: differential killing of epithelial or mesenchymal cells, primary screen, imaging, PC-3E GFP, TEM4-18 mCherry, co-culture (AID 1345086;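 active = compounds killing one labelled cell type while sparing the other, by normalised counts and ratio limits, not self-fluorescent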;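 for all read-outs here: cells exposed to compound for 72 h before imaging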;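 for red/green cell ratio (normalised): normalised mesenchymal count divided by normalised epithelial count so high means epithelial killing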). As to conditions: imaging cell counts, at 1 µM; for red/green cell ratio (normalised): actives lie on both sides, counts scaled to control wells, 1 = unselective.
A short description of assay [10]: growth inhibition of DIPG glioma cells, dose response, cell-based, SU-DIPG-XVII, MIPE5.0, CellTiter-Glo, qHTS (AID 1347060; cut-off not given, nearly all actives have AC50 up to about 26 µM;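 for AC50: cells exposed to compound for 48 hours before viability readout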). The note with it: SU-DIPG-XVII viability, CellTiter-Glo ATP luminescence.
Assay [11] in a line: growth inhibition of DIPG glioma cells, dose response, cell-based, SU-DIPG-XIII, MIPE4.0, CellTiter-Glo, qHTS (AID 1347061; cut-off not given, nearly all actives have AC50 up to about 37 µM;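 note: cells exposed to compound for 48 hours before readout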). The note with it: SU-DIPG-XIII viability, CellTiter-Glo ATP luminescence.
Assay [12] can be described thus: growth inhibition of DIPG glioma cells, dose response, cell-based, JHH-DIPG-1, MIPE4.0, CellTiter-Glo, qHTS (AID 1347062; cut-off not given, nearly all actives have AC50 up to about 27 µM). As to conditions: JHH-DIPG-1 viability, CellTiter-Glo ATP luminescence.
The nature of assay [13]: growth inhibition of DIPG glioma cells, dose response, cell-based, SU-DIPG-XIII, MIPE5.0, CellTiter-Glo, qHTS (AID 1347064; cut-off not given, nearly all actives have AC50 up to about 23 µM;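 for AC50: cells exposed to compound for 48 hours before the viability read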). As to conditions: SU-DIPG-XIII viability, CellTiter-Glo ATP luminescence.
Assay [14] in a line: growth inhibition of DIPG glioma cells, dose response, cell-based, SU-DIPG-IV, MIPE4.0, CellTiter-Glo, qHTS (AID 1347063; cut-off not given, nearly all actives have AC50 up to about 30 µM;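 note: compound exposure lasted 48 hours before the viability readout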). The note with it: SU-DIPG-IV viability, CellTiter-Glo ATP luminescence.
The mark [15] stands for this setting: measured here: epithelial PC-3E GFP cell survival.
[16] abbreviates: measured here: mesenchymal TEM4-18 mCherry cell survival.

Results filed as inconclusive are left out. Active and inactive are the calls of the source.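 Rule for the calls, unless noted: active = compounds that lower viability of the colon cancer cells in the luminescence readout, with no numeric limit stated; inactive = the rest.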

The inhibition is the drop in the measured response relative to a control, in per cent. For the compound `COc1cc([C@H]2Oc3cc([C@H]4Oc5cc(O)cc(O)c5C(=O)[C@@H]4O)ccc3O[C@@H]2CO)ccc1O`, the insulin secretion stimulation in assay [1] is 1.8% (inactive). For the same compound, the viability decrease in [2] is -35.4% (inactive). The tube area decrease in [3] was 4.2% (inactive). Besides, in [4], the GLP1 secretion stimulation was 2.1% (inactive). Further, in [5], the inhibition of viability is 18.7% (inactive). Besides, the viability decrease (inhibition) in assay [6] was 16.2% (inactive); in [7], -3.4% (inactive). In addition, in [8], the inhibition was 9.07% (inactive). Also, in assay [9], the red/green cell ratio (normalised) is 0.97 (inactive). Moreover, the normalised cell number in [9] (setting [15]) worked out at 0.9; in assay [9] (setting [16]) it was 0.88. Further, the call in assay [10], in [11] and in assay [12] was inactive.

In general, AC50 refers to the concentration giving half of the maximal activity seen. Take `CN(Cc1cc(Br)cc(Br)c1N)C1CCCCC1`: the insulin secretion stimulation in [1] was 6.9% (inactive). In assay [2], the viability decrease was 87.5% (active). Moreover, the tube area decrease in assay [3] was 7.5% (inactive). For the same compound, the GLP1 secretion stimulation in assay [4] was -1.6% (inactive). The inhibition of viability in [5] is 80.7% (active). Moreover, the viability decrease (inhibition) was 125% (active) in assay [6] and 97.2% (active) in assay [7]. Moreover, in assay [8], the inhibition is 16% (inactive). Moreover, in assay [9], the red/green cell ratio (normalised) is 1.35 (inactive). The normalised cell number in [9] (setting [15]) was 0.99; in assay [9] (setting [16]), 1.33. The AC50 is 26.3 µM (active) in assay [10] and 20.9 µM (active) in assay [13]. Besides, the result in [11] and in [12] was inactive.

As to `CS(=O)(=O)c1ccc([C@@H](O)[C@@H](CO)NC(=O)C(Cl)Cl)cc1`, the insulin secretion stimulation in assay [1] is 1% (inactive). Also, the viability decrease in [2] is -30.5% (inactive). For the same compound, in assay [3], the tube area decrease is 42.1% (active). For the same compound, the GLP1 secretion stimulation in [4] was 0.4% (inactive). The inhibition of viability in assay [5] is 2% (inactive). The viability decrease (inhibition) in assay [6] was -9.6% (inactive); in assay [7] it was -4% (inactive). For the same compound, in assay [8], the inhibition was -8.02% (inactive). In [9], the red/green cell ratio (normalised) was 0.94 (inactive). In addition, the normalised cell number in assay [9] (setting [15]) is 1.12; in assay [9] (setting [16]), 1.06. Moreover, the compound was called inactive in [11], in assay [12] and in [14].

With `Clc1ccc(C(c2ccccc2Cl)C(Cl)Cl)cc1` (stereo not drawn), the insulin secretion stimulation in assay [1] was 1.4% (inactive). The viability decrease in assay [2] was 46.6% (inactive). The tube area decrease in assay [3] was 6.6% (inactive). For the same compound, the GLP1 secretion stimulation in assay [4] is 15.5% (inactive). In [5], the inhibition of viability is 88.6% (active). Also, the viability decrease (inhibition) was 84.4% (active) in assay [6] and 99.5% (active) in assay [7]. Also, the inhibition in assay [8] was 5.07% (inactive). In addition, the red/green cell ratio (normalised) in assay [9] is 0.98 (inactive). Besides, the results for the normalised cell number in assay [9] (setting [15]) and in assay [9] (setting [16]) were 1.11 and 1.08, respectively. For the same compound, the AC50 in assay [14] is 16.6 µM (active); in assay [13], 18.6 µM (active).

As to `CCCc1cc(C(N)=S)ccn1`, the insulin secretion stimulation in assay [1] is -1.7% (inactive). Also, the viability decrease in assay [2] is -13.4% (inactive). Further, the tube area decrease in assay [3] was 1% (inactive). The GLP1 secretion stimulation in assay [4] is -0.6% (inactive). In assay [5], the inhibition of viability was 6.7% (inactive). Also, the viability decrease (inhibition) in assay [6] was 5.3% (inactive); in [7], -3.5% (inactive). In assay [8], the inhibition was 3.48% (inactive). Also, in [9], the red/green cell ratio (normalised) was 0.84 (inactive). In addition, the normalised cell number in [9] (setting [15]) stood at 1.14; in assay [9] (setting [16]) it was 0.96. Further, the compound was called inactive in [10], in assay [12] and in [13].

With `Cc1cccc(N(C)C(=S)Oc2ccc3ccccc3c2)c1`, in [1], the insulin secretion stimulation is 0.4% (inactive). Moreover, the viability decrease in assay [2] is 50% (active). Besides, the tube area decrease in [3] is -39% (inactive). Further, the GLP1 secretion stimulation in assay [4] was -2.7% (inactive). In assay [5], the inhibition of viability is 58.6% (active). The figures for the viability decrease (inhibition) in [6] and in [7] were 35.1% (inactive) and 56.8% (active), respectively. Further, the inhibition in assay [8] is 6.26% (inactive). In assay [9], the red/green cell ratio (normalised) was 1.19 (inactive). Besides, the figures for the normalised cell number in assay [9] (setting [15]) and in assay [9] (setting [16]) were 1.22 and 1.46, respectively. Besides, the compound was called inactive in assay [12] and in [13].

In the case of `Cn1c(=O)c2c(ncn2CC(O)CO)n(C)c1=O` (stereo not drawn), the insulin secretion stimulation in assay [1] was 1.1% (inactive). In [2], the viability decrease is -2.9% (inactive). Moreover, the tube area decrease in assay [3] was -11.6% (inactive). Besides, the GLP1 secretion stimulation in assay [4] is -0.3% (inactive). In addition, the inhibition of viability in assay [5] was 7.4% (inactive). Besides, the viability decrease (inhibition) in assay [6] is 12.3% (inactive); in [7] it was 5.3% (inactive). In assay [8], the inhibition was -4.2% (inactive). Also, the red/green cell ratio (normalised) in assay [9] is 1.41 (inactive). The normalised cell number amounted to 0.78 in assay [9] (setting [15]) and 1.1 in [9] (setting [16]). For the same compound, the result in assay [11], in assay [12], in assay [14] and in assay [13] was inactive.

`CCn1cc(C(=O)O)c(=O)c2cc(F)c(N3CCNCC3)nc21`: the insulin secretion stimulation in [1] was -0.1% (inactive). Further, the viability decrease in assay [2] was 5.9% (inactive). In assay [3], the tube area decrease is 2.1% (inactive). In addition, the GLP1 secretion stimulation in [4] was -2.8% (inactive). Moreover, the inhibition of viability in assay [5] is -6.97% (inactive). In addition, the viability decrease (inhibition) was -275% (inactive) in [6] and -18.4% (inactive) in [7]. Further, the inhibition in assay [8] was -18.3% (inactive). Also, the red/green cell ratio (normalised) in [9] was 1.34 (inactive). Also, the normalised cell number in assay [9] (setting [15]) came to 0.89; in [9] (setting [16]) it was 1.2. In addition, the outcome in assay [11], in assay [12] and in assay [14] was inactive.

As for `CCC[C@H](N[C@@H](C)C(=O)N1[C@H](C(=O)O)C[C@@H]2CCCC[C@@H]21)C(=O)OCC`, in assay [1], the insulin secretion stimulation is 2.3% (inactive). The viability decrease in assay [2] is -3% (inactive). Moreover, the tube area decrease in assay [3] was 14.1% (inactive). Moreover, the GLP1 secretion stimulation in assay [4] was -2.9% (inactive). For the same compound, the inhibition of viability in [5] is 18.1% (inactive). For the same compound, the values for the viability decrease (inhibition) in assay [6] and in assay [7] were 0% (inactive) and 6% (inactive), respectively. Further, in assay [8], the inhibition is -5.32% (inactive). Moreover, in [9], the red/green cell ratio (normalised) is 1.01 (inactive). The normalised cell number in assay [9] (setting [15]) and in [9] (setting [16]) was 0.96 in each case. The compound was called inactive in assay [10] and in assay [13].

Take `Cc1onc(-c2ccccc2Cl)c1C(=O)N[C@@H]1C(=O)N2[C@@H]1SC(C)(C)[C@@H]2C(=O)O`: the insulin secretion stimulation in assay [1] was -0.3% (inactive). The viability decrease in [2] is -27.7% (inactive). Besides, the tube area decrease in assay [3] is 12.2% (inactive). In addition, the GLP1 secretion stimulation in assay [4] was -1% (inactive). Further, the inhibition of viability in assay [5] is 19.2% (inactive). Moreover, the results for the viability decrease (inhibition) in assay [6] and in [7] were -3.3% (inactive) and -0.7% (inactive), respectively. In assay [8], the inhibition is -7.26% (inactive). Moreover, in assay [9], the red/green cell ratio (normalised) was 1.1 (inactive). Moreover, the normalised cell number in assay [9] (setting [15]) came out at 1.34; in assay [9] (setting [16]), 1.48. Further, the outcome in assay [11] and in [14] was inactive.
